PAFAH1B2 inh: inhibitors of human PAFAH1B2. P68402. recombinant PAFAH1B2, FP-rhodamine activity probe, fluorescence polarization. inhibition, % at 3.39 µM. actives 1.2% (n = 340,000);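 active = inhibition above the mean of all tested compounds plus 3 SD, cut at about 24% in these data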;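 note: 0% = enzyme with DMSO and 100% = wells lacking PAFAH1B2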
Target sequence (P68402 whole entry, looked up): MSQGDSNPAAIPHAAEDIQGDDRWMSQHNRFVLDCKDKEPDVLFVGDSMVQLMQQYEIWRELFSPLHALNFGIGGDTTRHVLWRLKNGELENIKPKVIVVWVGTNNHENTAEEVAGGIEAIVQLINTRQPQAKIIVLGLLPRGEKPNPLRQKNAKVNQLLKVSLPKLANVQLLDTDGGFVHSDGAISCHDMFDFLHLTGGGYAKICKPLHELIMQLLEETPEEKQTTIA
PP5 primary: inhibitors of human protein phosphatase 5 (PP5); purified PP5c, OMFP substrate fluorescence; inhibition, % at 6.7 µM; AID 1987; P53041; actives 0.18% (n = 320,000);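 active = inhibition above the campaign's mean inhibition across all tested compounds plus 3 SD, cut at about 9.5% in these data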;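 note: 0% = DMSO only and 100% = 100 µM cantharidin control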
PAFAH1B3 inh: blocks human PAF acetylhydrolase 1B catalytic subunit 3; Q15102; recombinant PAFAH1B3, FP-rhodamine probe, fluorescence polarization; inhibition, % at 3.39 µM; actives 0.28% (n = 340,000); AID 492972;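 active = inhibition above the screen-wide average of all tested compounds plus 3 SD, cut at about 25% in these data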;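 note: 0% = enzyme with DMSO only and 100% = wells lacking PAFAH1B3 protein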
Target sequence (Q15102 whole entry, looked up): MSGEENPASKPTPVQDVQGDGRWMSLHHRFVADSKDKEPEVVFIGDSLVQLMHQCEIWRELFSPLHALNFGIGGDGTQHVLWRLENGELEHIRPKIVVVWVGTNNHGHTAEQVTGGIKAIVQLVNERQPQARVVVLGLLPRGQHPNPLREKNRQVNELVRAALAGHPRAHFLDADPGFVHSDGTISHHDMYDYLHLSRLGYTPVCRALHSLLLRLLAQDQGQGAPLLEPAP
PAFAH2 inh: PAFAH2 (human) inhibition | recombinant PAFAH2, FP-rhodamine activity probe, fluorescence polarization | actives 0.99% (n = 340,000) | inhibition, % at 3.39 µM | AID 492956;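 active = inhibition above the mean over all tested compounds plus 3 SD, cut at about 30% in these data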;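 note: inhibitors block probe labeling of enzyme so polarization drops; 0% = enzyme with DMSO and 100% = wells lacking PAFAH2 protein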
pPAFAH FP inh: inhibitors of human plasma PAF acetylhydrolase (pPAFAH). Q13093. recombinant pPAFAH, FP-rhodamine probe fluorescence polarization. inhibition, % at 3.39 µM. actives 1.5% (n = 330,000);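 active = inhibition above the mean inhibition across the screen plus 3 SD, cut at about 25% in these data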;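 note: inhibitors block binding of the rhodamine activity-based probe so polarization drops; 0% = enzyme with DMSO and 100% = wells lacking pPAFAH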
PP1 counter: PP1-alpha (human) inhibition in PP5 counter-screen | inhibition, % at 6.7 µM | AID 2235 | P62136 | actives 0.9% (n = 320,000) | purified PP1alpha, OMFP fluorescence;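 active = inhibition above the mean inhibition of all tested compounds plus 3 SD, computed separately for each screening campaign, cut at about 15% in these data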
Active calls of the source: *; x = no result given. An excerpt weighted towards active compounds, which were near 3.4% of everything screened.

SMILES	PAFAH1B2 inh	PP5 primary	PAFAH1B3 inh	PAFAH2 inh	pPAFAH FP inh	PP1 counter
Cc1cc(C)n2nc(SCC(=O)NC3CCCCC3)nc2n1	3	-1	9	12	2	2
Cc1c(C(=O)Nc2nc(-c3ccccn3)cs2)oc2ccccc12	-3	2	-1	0	17	16*
Cc1ccc(C(=O)N2CCN(c3ccc(NC(=S)NC(=O)Cc4ccccc4)cc3)CC2)cc1	1	2	9	6	25*	14
CC(C)N(Cc1ccccc1)C(=O)CN1C(=O)NC(Cc2ccccc2)(c2ccccc2)C1=O (configuration not stated)	26*	1	7	-8	5	3
O=C(O)COc1ccccc1/C=N/NC(=O)CN1CCN(S(=O)(=O)c2ccc(Br)cc2)CC1	27*	0	3	2	4	-4
CCCc1cc(=O)[nH]c(SCC(=O)Nc2cc(S(=O)(=O)N3CCCCC3)ccc2C)n1	24*	2	15	-2	4	0
Nc1nonc1-n1nnc(C(=O)N/N=C/c2cc(Br)cs2)c1-c1ccccc1	2	0	4	-8	-4	1
O=S(=O)(c1ccc(Cl)cc1)N1CCC2(CC1)CO2	28*	3	11	-6	-2	-3
O=C(O)CCn1cc(C2CC(c3ccccc3)=NN2c2ccccc2)c(-c2ccccc2)n1 (configuration not stated)	8	6	-5	12	27*	15*
Cc1ccc(/C=C2/C(=N)N3N=C(CC(=O)N4CCCC4)SC3=NC2=O)cc1	6	1	2	8	25*	-6
CC(C)NC(=O)N(C)C[C@H]1Oc2ccc(NS(=O)(=O)c3ccc(Cl)cc3)cc2CC(=O)N([C@@H](C)CO)C[C@@H]1C	12	x	5	4	8	x
COc1ccc(NC(=O)c2nnn(CC(=O)Nc3ccc4c(c3)OCO4)c2N)cc1OC	3	3	8	8	10	-1
Cc1c(/C=N/Nc2nc3ccccc3[nH]2)c2ccccc2n1C	11	3	13	12	14	13
O=C(NCCN1CCOCC1)c1ccc(/C=C2\Sc3ccccc3N(Cc3ccccc3F)C2=O)cc1	-1	6	2	-8	33*	1
Cc1c(C(=O)OCCOc2ccccc2)[nH]c2c1C(=O)CCC2	-1	0	-6	0	4	0
O=C(COC(=O)c1ccc([N+](=O)[O-])s1)Nc1ccccc1	10	1	34*	81*	15	0
CCOc1ccc(NC(=O)CC(=O)Nc2ccc(OCC)cc2)cc1	4	1	9	-1	3	-4
C=CCn1c(SC(C)C(=O)Nc2ccc(Cl)cn2)nnc1C1CC1 (configuration not stated)	-2	-2	-5	-5	-6	-6
CCn1c2ccccc2c2cc(NC(=O)c3ccccc3-c3ccccc3C(=O)O)ccc21	12	4	10	9	33*	5
C=CCn1c2ccccc2c(=O)c2cc(C#Cc3ccccn3)ccc21	3	2	-3	-4	8	5
CCNc1nc(NC(C)(C)C)nc(SC(C(C)=O)C(C)=O)n1	25*	2	1	-12	-1	0
O=C(COC(=O)c1cc(-c2cccs2)nn1-c1ccccc1)Nc1ccc(F)c([N+](=O)[O-])c1	-6	-1	-16	36*	25*	2
O=C(NCc1ccccc1Cl)c1ccc2c(c1)OCO2	1	-3	-2	6	-3	-2
COC(=O)C(CO)NC(=O)C1CCCN1C(=O)CNC(=O)OCc1ccccc1 (configuration not stated)	-4	2	14	-1	-2	6
O=C1c2cc(O)cc(O)c2C(=O)c2c1cc(O)c([C@@H](CO)CCO)c2O	19	4	17	18	31*	0
SMILES	PAFAH1B2 inh	PP5 primary	PAFAH1B3 inh	PAFAH2 inh	pPAFAH FP inh	PP1 counter
CCCCCCCCCCS(=O)(=O)N/N=C/c1ccc([N+](=O)[O-])cc1	30*	0	8	2	10	0
CC(C)Cn1c(C23CC4CC(CC(C4)C2)C3)n[nH]c1=S	28*	2	-1	5	-2	6
COc1ccc(C(=O)Nc2cccc(-c3cc4ccccc4oc3=O)c2)cc1[N+](=O)[O-]	-11	2	-20	-6	8	16*
COc1ccc(S(=O)(=O)CC(=O)c2cc3cccc(C)c3oc2=O)cc1	-1	-2	5	8	16	-1
O=C(COC(=O)c1cc[n+]([O-])cc1)Nc1ccc(SC(F)F)cc1	-2	0	-10	-5	10	-3
Cc1ccc(S(=O)(=O)Nc2cccc(Cl)c2)cc1NC(=O)C1CC1	2	x	14	9	34*	x
O=C(C1CCC(=O)N(C2CCCC2)C1)N1CCC(Oc2ccccc2Cl)CC1 (configuration not stated)	0	1	10	0	3	-2
CCCC(=Nc1ccccc1)C1=C(O)C(C(=O)OC)C(C)(C)CC1=O (configuration not stated)	1	2	1	0	2	-2
O=C(c1cc(-c2ccc(F)cc2)on1)N1CCCc2ccccc21	1	2	2	1	-3	16*
Cc1ccc(S(=O)(=O)NCCC(=O)Nc2ccc(Cl)c(Cl)c2)cc1	29*	4	-4	6	1	2
O=C(COC(=O)c1cc(Cl)ccc1O)NNC(=O)c1ccccc1F	3	x	15	6	1	x
C=CCN(c1ccccc1)S(=O)(=O)c1cccc(C(=O)Nc2nc3ccccc3[nH]2)c1	6	-3	1	-2	-5	17*
CN1C(=O)c2cccc3c(Cl)ccc(c23)C1=O	-1	3	-2	5	3	0
CCC1COC(c2cccn2Cc2ccc(Cl)cc2)=N1 (configuration not stated)	2	1	1	4	28*	-2
CCCC(=O)N/C(N)=N/c1nc(C)c2cc(C)ccc2n1	x	-1	x	x	6	10
N#C/C(=C(/O)c1ccc([N+](=O)[O-])cc1)c1nc2ccccc2[nH]1	x	1	x	x	0	-3
O=C(CN1CCCc2ccccc21)N/N=C/c1ccccc1	-4	0	-2	-4	6	5
O=C(NCc1cccc(Br)c1)c1cc(-c2ccccc2)nn1CC1CC(c2cccc([N+](=O)[O-])c2)=NO1 (configuration not stated)	-13	1	-20	-28	4	12

Screens as filed in PubChem BioAssay.
